The list is not random: actives were taken first. Their share in the collection is about 6.2%.
KB-V1 cytotox: KB-V1 MDR subline cytotoxicity | KB-V1 MDR cells viability, CellTiter-Glo, 72 h | Potency, µM (titrated, usually from 46.1 µM), hits mostly cytotoxic | 3.4% of 400,000 active | AID 1347076; further: on the % scale 0 is the no-effect control and ±100 the full control effect; nearly all actives have a fitted effect of over 60% in size
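Cytotoxicity toward P-gp-expressing KB-V1 cells was determined as loss of CellTiter-Glo luminescence after 72 h at 37 degrees C. Compounds were tested in quantitative HTS format across a concentration range, with curves fitted to normalized data.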
KB-3-1 tox: kills parental KB-3-1 adenocarcinoma cells; Potency, µM (highest dose often 46.1 µM), actives largely listed as cytotoxic; KB-3-1 viability, CellTiter-Glo ATP luminescence, 72 h; AID 1347075; 1.4% of 400,000 active; further: on the % scale 0 is the no-effect control and ±100 the full control effect; nearly all actives have a fitted effect of over 60% in size
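Luminescent ATP read-out (CellTiter-Glo) measures survival of drug-naive KB-3-1 cells after 72 h compound exposure at 37 °C. Titration series was screened from lowest to highest concentration, with DMSO vehicle plates as background controls.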
ATXN2 expr inh: ATXN2 expression inhibition | Potency, µM (top dose mostly 57 µM), inactives show top-dose activity change, negative = inhibition, usual class: inhibitors | AID 1745845 | HEK-293 ATXN2-luciferase reporter, luminescence, 24 h | 0.72% of 360,000 active; further: on the % scale 0 is the no-effect control and ±100 the full control effect; nearly all actives have a fitted effect of over 55% in size
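ATXN2-luciferase reporter cells (luciferase flanked by upstream and downstream ATXN2 gene portions) were treated 24 h at 37 °C with compounds at up to 57 uM. SteadyGlo luminescence gave expression; GF-AFC fluorescence gave viability.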
HT1080-NT tox: kills 2HG-producing HT-1080-NT fibrosarcoma cells; HT-1080-NT fibrosarcoma viability, CellTiter-Glo ATP luminescence, 48 h; Potency, µM (doses to about 46.1 µM), for inactives: at the top dose activity, negative = less viability, usual class: cytotoxic; 1.6% of 360,000 active; AID 686970;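 further: NT is the 2HG producing partner of a matched IDH1 knockdown line; 0% = DMSO-treated cells and -100% = media-only wells without cells; nearly all actives have a fitted effect of over 55% in size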
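Toxicity toward the 2HG-producing NT line was scored as %Activity, normalised to DMSO and no-cell wells, from CellTiter-Glo luminescence after 48 hours' treatment.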
HT1080 IDH1KD tx: toxicity to HT-1080 IDH1 knockdown cells (counter line); HT-1080 IDH1 knockdown viability, ATP luminescence, 48 h; 2% of 360,000 active; Potency, µM (titrated, usually from 46.1 µM), inactives show top-dose activity, negative = toxicity, hits mostly cytotoxic;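 further: 0% = DMSO wells and -100% = cell-free medium wells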
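HT-1080-IDH1KD cells (IDH1 knocked down), 750/well in RPMI with 5% FBS, treated with compound 48 h at 37 degrees C. Viability by CellTiter-Glo luminescence, normalised to DMSO and no-cell wells; concentration-response curves classed.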
ATXN viability: viability counter-screen for ATXN expression inhibitors. 0.49% of 400,000 active. Potency, µM (top dose mostly 56.7 µM), hits mostly cytotoxic. S2 cells (HEK-293 line with an ATXN2-luciferase reporter) viability, CellTiter-Fluor protease fluorescence, 24 h; further: nearly all actives have a fitted effect of over 40% in size
Active calls of the source: *; i = inactive; u = inconclusive; x = no result given. The call rests on the fitted dose curve; in most records, active means well fitted curve in the direction sought with a large enough effect; inconclusive means small, poorly fitted or top-dose-only effect, or another doubt; inactive means no such curve, though single readings can be large; an effect the other way counts as inactive or inconclusive. Potency means the concentration at half of the fitted maximal effect.

SMILES	KB-V1 cytotox	KB-3-1 tox	ATXN2 expr inh	HT1080-NT tox	HT1080 IDH1KD tx	ATXN viability
COc1ccc(C(O)Cn2ccsc2=NC(C)=O)cc1 (centres undefined)	u	u	-4.9%	u	11.6µM*	i
Brc1cccc[n+]1CCCC[n+]1ccccc1Br	i	i	x	x	x	x
COc1cc2c(cc1NC(=O)COC(=O)[C@@H](NC(=O)c1ccccc1F)C(C)C)oc1ccccc12	16.4µM*	i	19.4%	3.6%	9.4%	i
O=C(N/C(=C/c1cccs1)C(=O)N1CCCCCC1)c1ccccc1	20.6µM*	i	10.3%	3.3%	8.8%	i
CCOc1cc(S(=O)(=O)N(Cc2ccccc2)Cc2ccccc2)c(OCC)cc1-n1cnnn1	3.66µM*	i	7.3%	2.7%	-3.5%	i
CC(=O)c1ccc(N2CCN(C(=S)Nc3cccc(Cl)c3)CC2)cc1	23.1µM*	i	-8.4%	3.6%	13.8%	i
COc1cc(Cl)c(C)cc1NC(=O)c1nn(-c2ccc(C)cc2)c(=O)n(C)c1=O	i	i	0.2%	x	x	i
O=C(c1cccc(Cl)c1)n1nc(-c2cccnc2)nc1NCc1ccccc1	i	i	2.2%	x	x	i
CCNC(=O)C1(C)CCCN(Cc2csc(-c3ccc(Cl)cc3)n2)C1 (centres undefined)	i	u	-35.4%	0.461µM*	u	i
Cc1cccc(NC(NC(=O)c2ccccc2[N+](=O)[O-])C(Cl)(Cl)Cl)c1 (centres undefined)	23.1µM*	i	2.1%	9.9%	0.0%	u
Cc1ccc2c(c1)ncc[n+]2CC(=O)c1ccc(F)cc1	i	i	x	x	x	x
CCC(=O)N1CCC1(C)C(=O)Nc1cccc(OC)c1 (centres undefined)	i	i	8.4%	17.3%	3.2%	i
Cc1ccc(Cn2cc(S(=O)(=O)c3ccccc3)c(=O)c3cc(F)c(N4CCOCC4)cc32)cc1	i	i	x	x	x	x
O=C(CCCCn1c(=O)c2ccccc2n(Cc2ccc(Cl)cc2)c1=O)NCc1ccccc1Cl	u	i	-13.0%	x	x	i
CCOC(=O)c1ccccc1NC(=O)c1ccc(Cl)c(S(=O)(=O)N2CCOCC2)c1	7.31µM*	i	-3.4%	10.4%	16.2%	i
CC1=NN(c2ccc(Cl)cc2)C(=O)C1C(c1ccccc1O)c1c(C)[nH]n(-c2ccc(Cl)cc2)c1=O (centres undefined)	u	i	-12.9%	23.1µM*	u	i
O=C1C[C@H]2C=CCc3cccc(c32)CN1Cc1ccc(Cl)cc1	18.4µM*	i	x	x	x	x
COc1ccc(OCC(=O)N2CCN(c3nnc(-c4ccc(C)cc4)c4ccccc34)CC2)cc1	5.17µM*	u	u	u	u	u
CCc1ccccc1NNC(=O)c1snnc1C	i	i	-13.4%	11.6µM*	u	i
CCOC(=O)c1c(Oc2ccc(C(=O)OC)cc2)nnc(-c2ccccc2)c1-c1ccccc1	i	i	-19.0%	x	x	i
COc1ccc(-n2c(=O)c3ccc(C(=O)NCc4ccc(C)cc4)cc3n(CC(=O)Nc3ccc(F)cc3)c2=O)cc1	i	i	6.7%	x	x	i
COc1ccc(C)cc1NC(=O)CSc1nc(=O)n(Cc2ccncc2)c2c1CCC2	i	i	u	x	x	i
COc1ccc(C2(C(=O)NCC3Cc4cccc(-c5nc(C)cnc5C)c4O3)CCCC2)cc1 (centres undefined)	x	x	x	x	x	i
CCc1cc(C(=O)N/N=C/c2ccc(OC)cc2)c2ccccc2n1	u	u	-16.3%	u	u	i
CCC1=NN(C(=O)C(=O)Nc2ccc(OC)cc2)C(O)(C(F)(F)F)C1 (centres undefined)	i	i	6.0%	8.91µM*	5.01µM*	i
SMILES	KB-V1 cytotox	KB-3-1 tox	ATXN2 expr inh	HT1080-NT tox	HT1080 IDH1KD tx	ATXN viability
CC1(C)CC(=O)c2c(C(F)(F)F)nn(-c3ccc(C(N)=O)c(NC4CCC(OC(=O)CN)CC4)c3)c2C1 (centres undefined)	x	x	0.217µM*	x	x	x
O=C(CCNS(=O)(=O)c1ccc(Cl)cc1)N1CCN(c2ncccn2)CC1	u	u	5.6%	4.3%	-0.3%	i
O=C(O)C1(Cc2cccc(Nc3nccs3)n2)CCC(Oc2cccc(Cl)c2F)CC1 (centres undefined)	x	x	14.2%	x	x	x
O=C(c1c[nH]c(C(=O)N2CCN(c3ccccc3F)CC2)c1)c1cccc(Cl)c1Cl	20.6µM*	u	x	9.2µM*	u	i
CCc1ccc(/C=C2\SC(=S)N(CCCC(=O)NCCCN3CCOCC3)C2=O)cc1	i	i	x	-17.9%	u	10µM*
COCc1c(C(=O)NC2CCCC2)cnn1-c1nccc(-c2ccco2)n1	x	x	x	x	x	i
O=S(=O)(Nc1ccccc1OC(F)F)c1ccc(S(=O)(=O)N2CCCC2)cc1	18.4µM*	i	0.3%	-2.0%	-1.6%	i
COCCn1c(SCCCC(=O)c2ccc(Br)cc2)nnc1-c1ccncc1	2.59µM*	10.3µM*	-20.9%	-4.1%	-18.1%	i
COc1ccc(OC)c(NC(=O)NC2CCCCCCC2)c1	i	i	9.7%	-13.9%	-12.6%	i
CC(CCc1ccc(O)cc1)NCCC(c1ccccc1)c1ccccc1 (centres undefined)	u	u	u	20.6µM*	20.6µM*	u
CN(CC(=O)Nc1cccc(F)c1)C(=O)c1ccc(N2C(=O)c3ccccc3C2=O)cc1	i	i	5.6%	-2.1%	-4.8%	i
O=C(NCC1(N2CCOCC2)CCCC1)c1cnn(-c2nccc(-c3ccco3)n2)c1C1CC1	x	x	x	x	x	i
Cc1ccc2[nH]c(C(F)(F)F)cc(=O)c2c1	u	i	34.3%	-25.3%	u	i
